# According to PubChem BioAssay (NCI):
# This is part of a sample that, as a whole, favours compounds with a hit. Of some 83,000 tested, about 20% had one in any assay.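 Note: values are percent growth. 100 is the growth of untreated cells, values between 100 and 0 indicate rising inhibition; between -100 and 0 indicates cell death.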 Unmarked numbers belong to inactive results. Activity calls are given as the source filed them. The calls were made as follows: active = growth percent below 10; inactive = the rest.
# Tested on: MDA-MB-468 breast
# Test: NCI-60 one-dose screen, 48 h (100 = growth as untreated, 0 = no growth, -100 = all killed)
# Conditions: 10 µM unless noted
row,SMILES,growth
1,CCCCNC(=O)Oc1ccc(/C(=C(/CC)Cc2ccccc2)c2ccc(OCCCN(C)C)cc2)cc1,72.9%
2,Fc1ccc2nc3c(cc2c1)CSc1nnc(-c2ccc[nH]c2=S)n1N3,105%
3,O=C1NN(c2ccccc2)C(c2ccc3c(c2)OCO3)N2CCC[C@@H]12 (stereo partly specified),121%
4,Clc1ccc(-c2nc(-c3cccs3)no2)cc1,44.7%
5,CCOC(=O)c1ccc(NC(=O)Nc2nccs2)cc1,-30.4% (active)
6,CCc1c(C)c2cc3c(c(C)c2oc1=O)OCC(=O)N3,69.4%
7,CCOC(=O)c1cc(C(=O)c2ccc(Br)cc2)n2cc(C)cc(C)c12,108%
8,CCCn1c(=O)c2c(nc(-c3cccc(OCCCCl)c3)n2C)n(CCC)c1=O,23.6%
9,Cc1c(CN(C)C)cc(C(C)C)cc1C(C)C,100%
10,CC(=O)Nc1cscc1NC(C)=O,95.1%
11,CN(c1ccccc1)c1ncnc2c1ncn2C,113%
12,O=C(c1ccncc1)N1N=C(c2ccc(Cl)cc2)C[C@H]1c1cn(-c2ccccc2)nc1-c1ccccc1,88.5%
13,CCCOc1ccc(/C=N/Nc2cc(C)nc3ccc(Br)cc23)cc1,96.1%
14,CCOC(=O)c1c(NC(=O)c2cccc(C(F)(F)F)c2)sc2c1CCC(=O)C2,-9.5% (active)
15,CO[C@H](C(=O)[C@@H](O)[C@@H](C)O)[C@@H]1Cc2cc3cc(O[C@H]4C[C@@H](O[C@H]5C[C@@H](O)[C@H](O)C(C)O5)[C@H](O)C(C)O4)c(C)c(O)c3c(O)c2C(=O)[C@H]1O[C@H]1C[C@@H](O[C@H]2C[C@@H](O[C@H]3C[C@](C)(O)C(=O)C(C)O3)[C@@H](O)C(C)O2)[C@H](O)C(C)O1 (stereo partly specified),-46.7% (active)
16,CCOC(=O)C(C)(c1ccccc1)c1ccccc1,109%
17,CN1CCN(Cc2ccc(NC(=O)c3cncc(C#Cc4cnc5ccc(NCCCO)nn45)c3)cc2C(F)(F)F)CC1,-59.6% (active)
18,Nc1c(-c2nc3ccc(Br)cc3c(=O)[nH]2)nnn1-c1ccccc1,65.6%
19,CC1CC(O)CC(C)(C)C1 (stereo unspecified),108%
20,O=[N+]([O-])C1=C(c2ccccc2)SC=C(c2ccccc2)S1,72.7%
21,COc1ccc(/C(=C/c2ccc3ccccc3c2)c2nn[nH]n2)cc1OC,60.2%
22,CC(C)Cc1cc(CNC(=O)C2[C@H]3CN(C(=O)c4ccccc4)C[C@@H]23)nn1-c1ccccc1 (stereo partly specified),88.9%
23,CCCCC1COc2cccc3c2N1C=C/C3=C\C(=O)N(C)c1cccc(Cl)c1 (stereo unspecified),84.4%
24,CCOC(=O)c1cn2ncnc(Oc3ccc(NC(=O)NCCN(CC)CC)c(Cl)c3)c2c1C,52.8%
25,CC[C@H](Nc1cc(C)nc(N)n1)c1nc2cccc(NCc3ccc(C(=O)NO)cc3)c2c(=O)n1-c1ccccc1,-10.6% (active)
26,C#C[C@]1(O)CC[C@H]2[C@@H]3CC=C4c5sc(Nc6ccc(Cl)cn6)nc5CC[C@]4(C)[C@H]3CC[C@@]21C,68.4%
